From PubChem BioAssay (EPA / NIEHS) come the findings set out here.

Assay [1] is described as follows: TOX21_p53_BLA_p2_viability: Viability Assessment in the Tox21 HCT-116 p53 Agonism Beta-lactamase Assay, Phase 2 (AID 2283591).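 Note: actives lower the ATP signal meaning cytotoxicity.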 The method in brief:
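Cytotoxicity readout: CellTiter-Glo ATP luminescence, 30 min at room temperature, after the beta-lactamase read. Cells were HCT116 exposed 16 h at 37C to compounds pin-transferred at 217-fold dilution from DMSO stocks.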

Assay [2] addresses Cellular tumor antigen p53 (Homo sapiens) (UniProt P04637). In words: TOX21_p53_BLA_p2_ratio: Tox21 HCT-116 p53 Agonism Beta-lactamase Assay, Ratio, Phase 2 (AID 2283592). The essentials: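 First, HCT116 reporter cells settle for 5 h at 37C. Next, DMSO compound solutions are pinned in (217-fold dilution) and left 16 h. Finally, CCF4-AM substrate is loaded 2 h at room temperature and the 460/530 nm ratio read.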

Assay [3] in a line: TOX21_p53_BLA_p3_viability: Viability Assessment in the Tox21 HCT-116 p53 Agonism Beta-lactamase Assay, Phase 3 (AID 2283593).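 Note: cells exposed to compound for 16 h before reading.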 The essentials:
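Cellular ATP was quantified by CellTiter-Glo luminescence, read after 30 min at room temperature. Beforehand, HCT116 cells (4000/well) received compound 5 h post-seeding, 217-fold diluted from DMSO, then incubated 16 h at 37C.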

Assay [4] has as its target Cellular tumor antigen p53 (Homo sapiens) (UniProt P04637). In words: TOX21_p53_BLA_p3_ratio: Tox21 HCT-116 p53 Agonism Beta-lactamase Assay, Ratio, Phase 3 (AID 2283596). The method in brief: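 Cells were seeded at 4000/well, rested 5 h at 37C, then dosed with DMSO compound solutions (217-fold dilution) for 16 h. CCF4-AM substrate was loaded for 2 h at room temperature, and the 460/530 nm emission ratio was fitted for gain of signal versus DMSO.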

For assay [5] the target is unchanged. As to the kind of experiment: TOX21_p53_BLA_p5_ratio: Tox21 HCT-116 p53 Agonism Beta-lactamase Assay, Ratio, Phase 5 (AID 2283599). The essentials:
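Beta-lactamase reporter ratio (blue 460 nm over green 530 nm, 405 nm excitation) after 2 h CCF4-AM loading, in HCT-116 cells exposed 16 h at 37 C to compounds pinned at 217-fold dilution. Increases relative to DMSO baseline scored.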

Assay [6] in a line: TOX21_p53_BLA_p5_viability: Viability Assessment in the Tox21 HCT-116 p53 Agonism Beta-lactamase Assay, Phase 5 (AID 2283600). The essentials:
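Decreased CellTiter-Glo luminescence denotes lost viability. Exposure: 16 h at 37C, 5% CO2, with compounds from DMSO stocks diluted 217-fold in wells of 4000 cells.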

Assay [7] concerns the target Cellular tumor antigen p53 (Homo sapiens) (UniProt P04637). As to the kind of experiment: TOX21_p53_BLA_p4_ratio: Tox21 HCT-116 p53 Agonism Beta-lactamase Assay, Ratio, Phase 4 (AID 2283601). The method in brief: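 Signal is the blue/green (460nm/530nm) ratio of cleaved versus uncleaved CCF4-AM substrate, read after 2 h substrate loading. Cells were HCT116 carrying the p53-responsive beta-lactamase reporter, dosed 16 h at 37C, 5% CO2; CellTiter-Glo measured in parallel.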

The target of assay [8] is Thyroid hormone receptor alpha (Rattus norvegicus) + Thyroid hormone receptor beta (Rattus norvegicus) (UniProt P18113+P63059). In words: TOX21_TR_LUC_GH3_Antagonist_Followup: Tox21 GH3 Thyroid Hormone Receptor Antagonism Luciferase Follow-Up Assay (AID 2283942). The essentials: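 Loss of T3-driven (1.0 nM final) reporter activity in GH3 cells was read by ONE-Glo luminescence after 24 h incubation at 37C; 15-point compound series spanned 92 uM to 5nM final, 1,500 cells/well.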

Assay [9] addresses THRA (gene 7067) (UniProt P10827). As to the kind of experiment: TOX21_TRA_COA_Antagonist_Followup_ratio: Tox21 Thyroid Hormone Receptor alpha Antagonism through Coactivator Recruitment Follow-Up Assay, Ratio (AID 2283953). The method in brief:
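We measured antagonism of T3-type coactivator recruitment using a TR-FRET ratio (emission 520 and 495 nm) between a Tb-labelled anti-GST antibody on TRα LBD (2.5 nM) and SRC-2 peptide (200 nM). Activity was scaled between DMSO and T3 wells.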

A short description of assay [10]: TOX21_TRB_BLA_Antagonist_Followup_viability: Viability Assessment in the Tox21 Thyroid Hormone Receptor beta Antagonism Beta-lactamase (BLA) Follow-Up Assay (AID 2283961). The essentials:
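HEK293T cells with GAL4-human TRβ LBD and UAS-bla reporter, 3,000 cells/well in 2% charcoal-stripped FBS medium; 11-point concentrations in triplicate, 18 h at 37C. Viability from ATP by CellTiter-Glo luminescence, 30 min RT, same plates.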

Assay [11] has as its target Retinoic acid receptor RXR-alpha (Homo sapiens) (UniProt P19793). In words: TOX21_TR_RXR_BLA_Antagonist_Followup_ratio: Tox21 Thyroid Hormone Receptor beta Retinoid X Receptor alpha (RXRa) Antagonism Beta-lactamase (BLA) Follow-Up Assay, Ratio (AID 2283972). The essentials:
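RXRa-UAS-bla HEK293T cells, 2,500/well in phenol red-free DMEM with 2% charcoal-stripped FBS, 5 h attachment, then compounds (11 concentrations, triplicate) for 16 h at 37C; FRET-B/GCCF4-AM substrate 2 h RT; 460:530 nm ratio, loss of signal vs DMSO.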

Results filed as inconclusive are left out. Active and inactive are the calls of the source. Rule for the calls: active = hit-call score of the fitted dose curve at least 0.9, where 1 is the maximum; inconclusive = response in the unintended direction; inactive = score below 0.9.

Chain of Cellular tumor antigen p53 (Homo sapiens) (P04637 whole entry, looked up): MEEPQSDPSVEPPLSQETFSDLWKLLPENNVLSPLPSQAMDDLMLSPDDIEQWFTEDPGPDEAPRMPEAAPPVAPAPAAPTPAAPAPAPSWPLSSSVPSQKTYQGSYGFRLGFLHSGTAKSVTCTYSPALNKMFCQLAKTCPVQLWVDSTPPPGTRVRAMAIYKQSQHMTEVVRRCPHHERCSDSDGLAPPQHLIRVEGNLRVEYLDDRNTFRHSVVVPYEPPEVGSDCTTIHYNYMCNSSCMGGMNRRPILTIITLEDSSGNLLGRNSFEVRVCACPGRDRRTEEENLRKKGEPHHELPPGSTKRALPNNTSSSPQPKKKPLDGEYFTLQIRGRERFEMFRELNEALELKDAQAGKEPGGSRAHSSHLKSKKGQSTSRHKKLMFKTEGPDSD
Chain of Retinoic acid receptor RXR-alpha (Homo sapiens) (P19793 whole entry, looked up): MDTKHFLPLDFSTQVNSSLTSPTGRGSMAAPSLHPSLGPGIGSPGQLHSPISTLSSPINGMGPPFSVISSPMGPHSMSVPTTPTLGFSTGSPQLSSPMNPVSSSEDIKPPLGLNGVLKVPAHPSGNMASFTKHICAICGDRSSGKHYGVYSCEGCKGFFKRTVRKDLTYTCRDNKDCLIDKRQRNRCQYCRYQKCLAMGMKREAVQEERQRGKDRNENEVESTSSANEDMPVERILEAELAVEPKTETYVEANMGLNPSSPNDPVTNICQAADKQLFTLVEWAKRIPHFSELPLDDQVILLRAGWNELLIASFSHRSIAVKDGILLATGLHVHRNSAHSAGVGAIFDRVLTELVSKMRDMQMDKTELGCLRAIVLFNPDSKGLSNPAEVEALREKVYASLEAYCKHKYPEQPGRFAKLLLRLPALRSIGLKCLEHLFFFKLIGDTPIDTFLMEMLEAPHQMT
Chain of THRA (gene 7067) (P10827 whole entry, looked up, the tested form may be a part): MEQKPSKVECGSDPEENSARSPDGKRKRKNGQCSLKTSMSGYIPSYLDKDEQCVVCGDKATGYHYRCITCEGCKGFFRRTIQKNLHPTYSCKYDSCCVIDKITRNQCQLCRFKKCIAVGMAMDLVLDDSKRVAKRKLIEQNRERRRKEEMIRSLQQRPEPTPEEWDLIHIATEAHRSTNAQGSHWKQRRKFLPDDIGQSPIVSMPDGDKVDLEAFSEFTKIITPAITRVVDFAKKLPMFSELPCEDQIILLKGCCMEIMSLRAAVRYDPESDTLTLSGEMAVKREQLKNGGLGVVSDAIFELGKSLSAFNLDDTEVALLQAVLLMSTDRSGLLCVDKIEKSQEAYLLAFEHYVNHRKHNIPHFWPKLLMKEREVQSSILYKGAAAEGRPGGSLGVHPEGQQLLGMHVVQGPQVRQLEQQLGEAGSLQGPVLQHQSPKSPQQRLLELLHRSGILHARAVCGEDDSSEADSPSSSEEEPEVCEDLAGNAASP

As for `O=C(N[C@@H]1N=C(c2ccccc2F)c2cccc3c2N(CC3)C1=O)c1cc2ccccc2[nH]1`, the result in [1], in assay [2], in assay [3], in [4], in [5] and in [6] was inactive. The outcome in assay [8], in assay [9], in assay [10] and in assay [11] was inactive. In addition, the half-maximal activity concentration (AC50) (commonly the concentration at which the activity in the assay is half-maximal) in [7] was 26.6 µM (active).
For `N#CC1(N=NC2(C#N)CCCCC2)CCCCC1`, the outcome in [1], in assay [2], in assay [3], in assay [4], in [5] and in assay [7] was inactive.
Consider `C[C@]12CC[C@@H]3c4ccc(OC(=O)N(CCCl)CCCl)cc4CC[C@H]3[C@@H]1CC[C@@H]2O`, for which the call in [1] and in [3] was inactive. Further, the concentration at half-maximal activity (AC50) was 24.6 µM (active) in assay [2], 29 µM (active) in assay [4], 25.2 µM (active) in assay [5] and 31.9 µM (active) in assay [7].
